For test [1] the following is noted: Ebola virus entry assay, green fluorescence channel.
For test [2] the following is noted: Ebola virus entry assay, blue channel fluorescence.
For test [3] the following is noted: Ebola virus entry assay, green fluorescence channel. This is another data set of the same source.
For test [4] the following is noted: Ebola virus entry assay, ratio channel readout.
The conditions of test [5]: Ebola virus entry assay, blue channel fluorescence. The source holds these as a separate data set.
The conditions of test [6]: Ebola virus entry assay, ratio channel.
For test [7] the following is noted: Ebola virus entry assay, green channel fluorescence.
The conditions of test [8]: Ebola virus entry assay, blue channel fluorescence. This is another data set of the same source.
For test [9] the following is noted: Ebola virus entry assay, reporter ratio channel; AC50: Channel type: primary unless noted; outcome: Channel type: primary unless noted.
The conditions of test [10]: Ebola virus entry assay, blue channel (ratio component).
For test [11] the following is noted: Ebola virus entry reporter assay, green channel fluorescence. A general note: A reporter such as luciferase makes a cellular process visible.
For test [12] the following is noted: Ebola virus entry cell assay, ratio channel.
The nature of test [13]: qHTS profiling for inhibitors of Plasmodium falciparum (DD2) proliferation (AID 743323). To be noted: lower = more inhibition; at 28.7 µM (top of the series). The procedure, abridged:
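SYBR Green fluorescence (ex 485, em 535 nm) of lysed cultures gives parasite DNA content; wells normalized to artemisinin (0.29 uM) and DMSO controls. Infected red cells: 0.3% parasitemia, 2.5% hematocrit, 72 h, 37 C.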

Test [14] in a line: qHTS profiling for inhibitors of Plasmodium falciparum (HB3) proliferation (AID 743324; active = well fitted curve in the direction sought with a large enough effect; inactive = no such curve, though single readings can be large or run the other way;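 note: 100% = DMSO vehicle wells and 0% = artemisinin-treated control wells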). The conditions noted are these: Plasmodium falciparum HB3 blood-stage proliferation; at 28.7 µM (top of the series). In a few lines: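 SYBR Green fluorescence (485 ex/535 em) of lysed cultures, incubated overnight at room temperature in the dark, quantifies parasite DNA. Infected erythrocytes at 0.3% parasitemia and 2.5% hematocrit were exposed 72 h; values normalized to DMSO and 0.29 uM artemisinin controls.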
For orientation: In qHTS, concentration-response curves come from the screen itself.

A short description of test [15]: Immunotoxin (SS1P) sensitization/mitigation study. Vehicle arm (DMEM) (AID 1159513). Note: potency is the fitted concentration of half-maximal effect. The conditions noted are these: cell viability with vehicle (DMEM); series mostly up to 46.1 µM.
Test [16] is described as follows: qHTS profiling of the MIPE4 collection as inhibitors of Plasmodium falciparum (DD2) proliferation (Rep 2) (AID 743346). The conditions noted are these: P. falciparum Dd2 in erythrocytes, SYBR Green DNA, 72 h; at 28.5 µM (top of the series) unless noted. The procedure, abridged:
(§1)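 Parasite DNA was quantified by SYBR Green I fluorescence (ex 485, em 535 nm) after overnight lysis in saponin/Triton buffer at room temperature. Cultures at 0.3% parasitemia and 2.5% hematocrit were first exposed to compound for 72 h at 37 C; signals were normalised to artemisinin (0.29 uM) and vehicle wells.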

The nature of test [17]: qHTS profiling of the MIPE4 collection as inhibitors of Plasmodium falciparum (HB3) proliferation (AID 743347).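 Note: plate controls were DMSO vehicle wells for no effect and artemisinin wells for full effect.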 To be noted: P. falciparum HB3 in erythrocytes, SYBR Green DNA, 72 h; at 28.5 µM (top of the series) unless noted. In a few lines:
as §1

The nature of test [18]: Immunotoxin (HA22) sensitization/mitigation study. Vehicle arm (PBS) (AID 1159510). Note: potency is the fitted concentration of half-maximal effect. To be noted: cancer cells viability with PBS vehicle (HA22 study); series mostly up to 46.1 µM.
The nature of test [19]: qHTS profiling of the MIPE4 collection as inhibitors of Plasmodium falciparum (3D7) proliferation (AID 743344).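 Note: scaled between DMSO vehicle wells and 0.29 µM artemisinin as full inhibition.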 The conditions noted are these: P. falciparum 3D7 in erythrocytes, SYBR Green DNA fluorescence, 72 h; at 28.5 µM (top of the series) unless noted. In a few lines: as §1
The nature of test [20]: qHTS profiling of the MIPE4 collection as inhibitors of Plasmodium falciparum (DD2) proliferation (AID 743345). To be noted: P. falciparum Dd2 in erythrocytes, SYBR Green DNA, 72 h; at 28.5 µM (top of the series) unless noted. In a few lines: as §1

For part of these data: Measured potencies and affinities stand elsewhere. Calls of active or inactive are those of the source.
Throughout, for efficacy: 0% is about no effect.

Regarding `CC(C)(C)NC(=O)[C@@H]1CN(Cc2cccnc2)CCN1C[C@@H](O)C[C@@H](Cc1ccccc1)C(=O)N[C@H]1c2ccccc2C[C@H]1O`, the efficacy in test [1] was -17.5% (inactive). For the same compound, the result in [2], in test [3], in test [4], in [5], in test [6] and in test [7] was inactive. Besides, the call in test [8], in test [9], in test [10], in [11] and in test [12] was inactive.
As to `CC[N+](C)(C)c1cccc(O)c1`, the efficacy in [1] is -13.4% (inactive). Further, the compound was called inactive in test [2], in test [3], in test [4], in test [5], in test [6] and in test [7]. Besides, the result in test [8], in [9], in test [10], in test [11] and in [12] was inactive.
Turning to `Oc1cn2c(n1)Nc1ccc(Cl)c(Cl)c1C2`, in test [13], the activity, percent of control worked out at 97.1%. Moreover, in [14], the remaining proliferation (% of control), lower = more inhibition came out at 97.7%. Besides, the efficacy in test [1] is -19.4% (inactive). The compound was classed as inactive in test [2], in test [3], in test [4], in [5], in test [6] and in [7]. The outcome in test [8], in test [9], in test [10], in test [11] and in test [12] was inactive. In addition, the Potency in test [15] was 0.0066 µM (active).
As to `OC(Cn1cncn1)(Cn1cncn1)c1ccc(F)cc1F`, the parasite growth, % of control (lower = inhibition) in test [16] amounted to 88.1%.
As to `O=NN(CCCl)C(=O)NCCCl`, the growth, % of control in test [17] turned out to be 83.1%.
On to `Nc1ncn([C@@H]2O[C@H](CO)[C@@H](O)[C@H]2O)c(=O)n1`, for which the results for the Potency in test [18] and in [15] were 4.18 µM (active) and 14.8 µM (active), respectively.
Regarding `COc1c(C)c2c(c(O)c1C/C=C(\C)CCC(=O)OCCN1CCOCC1)C(=O)OC2`, the efficacy in test [1] is -9.5% (inactive). Moreover, the result in test [2], in test [3], in test [4], in [5], in test [6] and in [7] was inactive. For the same compound, the result in test [9] and in test [10] was inactive. Moreover, in [12], the AC50 was 3.98 µM (active).
In the case of `O=C1[C@H](CC[C@H](O)c2ccc(F)cc2)[C@@H](c2ccc(O)cc2)N1c1ccc(F)cc1`, the efficacy in test [1] was -26.4% (inactive). For the same compound, the compound was classed as inactive in test [2], in test [3], in test [4], in test [6], in [7] and in test [8]. Further, the compound was called inactive in test [11] and in test [12]. Moreover, the concentration at half-maximal activity (AC50) in test [5] and in test [9] was 28.2 µM (active) each time.
In the case of `CC(C)C(=O)Nc1ccc([N+](=O)[O-])c(C(F)(F)F)c1`, in [19], the parasite growth, % of DMSO control turned out to be 93%. For the same compound, the parasite growth remaining, % of DMSO control (lower = more inhibition) in [20] is 91%. For the same compound, the efficacy in [1] is -18.2% (inactive). Further, the call in [2], in test [3], in test [4], in test [5], in [6] and in test [7] was inactive. The compound was called inactive in test [8], in [9], in [10] and in test [12].
Turning to `CC(=O)Oc1ccccc1C(=O)Nc1ncc([N+](=O)[O-])s1`, the efficacy in test [1] is 16.8% (inactive). Further, the compound was classed as inactive in test [2], in [3], in test [4], in [5], in test [6] and in [7]. For the same compound, the result in test [9] and in [12] was inactive.
Turning to `CC[C@H](C)C(=O)O[C@H]1C[C@@H](C)C=C2C=C[C@H](C)[C@H](CC[C@@H]3C[C@@H](O)CC(=O)O3)[C@H]21`, in test [1], the efficacy was 16.1% (inactive). Moreover, the call in test [2], in [3], in [4], in [5], in test [6] and in [7] was inactive. For the same compound, the result in test [9], in test [10] and in test [12] was inactive.
Take `NNc1nncc2ccccc12`: the efficacy in [1] was -27.3% (inactive). In addition, the outcome in [2], in [3], in test [4], in [5], in [6] and in test [7] was inactive. Also, the outcome in [9], in test [10], in [11] and in [12] was inactive.
With `C=C[C@H]1CN2CC[C@H]1C[C@@H]2[C@@H](O)c1ccnc2ccc(OC)cc12`, the efficacy in test [1] was 36.3% (inactive). Also, the outcome in test [2], in test [3], in [4], in test [6], in test [7] and in test [8] was inactive. In addition, the call in [11] and in [12] was inactive. For the same compound, the figures for the AC50 in test [5] and in [9] were 20 µM (active) and 35.5 µM (active), respectively.
`CCCC(C)(COC(N)=O)COC(=O)NC(C)C` (centres undefined) had a parasite growth, % of DMSO control in [19] of 93%. In [20], the parasite growth remaining, % of DMSO control (lower = more inhibition) was 91%. In addition, in [1], the efficacy is 22.1% (inactive). Besides, the result in [2], in test [3], in [4], in test [5], in test [6] and in test [7] was inactive. Moreover, the compound was classed as inactive in test [8], in [9], in test [10] and in [12].
For `C#C[C@]1(O)CC[C@H]2[C@@H]3CCC4=Cc5oncc5C[C@]4(C)[C@H]3CC[C@@]21C`, in test [1], the efficacy was 22.7% (inactive). Moreover, the result in [2], in test [3], in [4], in [7] and in test [11] was inactive. For the same compound, the AC50 in test [5] was 7.94 µM (active); in test [6], 6.31 µM (active); in test [9] it was 6.31 µM (active); in test [12], 25.1 µM (active).
With `C=C(CC)C(=O)c1ccc(OCC(=O)O)c(Cl)c1Cl`, the efficacy in test [1] is 39.8% (inactive). In addition, the result in test [2], in test [3], in test [4], in test [7] and in [12] was inactive. In addition, the AC50 is 14.1 µM (active) in test [5], 15.8 µM (active) in test [6] and 15.8 µM (active) in test [9].
For the compound `Cc1ccc(C)c(OCCCC(C)(C)C(=O)O)c1`, in [1], the efficacy was -13.5% (inactive). In addition, the result in [2], in test [3], in [4], in test [5], in [6] and in test [7] was inactive. In addition, the result in test [8], in test [9], in test [11] and in [12] was inactive.
Consider `Cc1nccn1CC1CCc2c(c3ccccc3n2C)C1=O` (centres undefined), for which the efficacy in test [1] is -22.2% (inactive). For the same compound, the result in [2], in [3], in [4], in [7], in test [8] and in test [11] was inactive. Further, the outcome in [12] was inactive. The AC50 in test [5], in test [6] and in test [9] was 22.4 µM (active) throughout.
Regarding `CCCN1C[C@H](CSC)C[C@@H]2c3cccc4[nH]cc(c34)C[C@H]21`, the efficacy in test [1] is 14.5% (inactive). In addition, the compound was called inactive in test [2], in test [3], in test [4], in [7], in test [8] and in [12]. The AC50 in test [5] is 11.2 µM (active); in test [6], 7.94 µM (active); in test [9], 7.94 µM (active).
In the case of `CC(COc1ccccc1)N(CCCl)Cc1ccccc1` (centres undefined), the efficacy in [1] was 44% (inactive). Moreover, the compound was called inactive in [2], in [3], in test [4], in [7], in test [8] and in test [11]. The result in test [12] was inactive. Moreover, the AC50 is 28.2 µM (active) in test [5], 17.8 µM (active) in test [6] and 17.8 µM (active) in test [9].
Take `COc1cc2nc(N3CCN(C(=O)C4CCCO4)CC3)nc(N)c2cc1OC` (centres undefined): the efficacy in [1] was 13% (inactive). In addition, the outcome in test [2], in test [3], in [4], in [6], in test [7] and in test [8] was inactive. Moreover, the call in test [11] and in test [12] was inactive. The half-maximal activity concentration (AC50) is 35.5 µM (active) in test [5] and 28.2 µM (active) in test [9].

Broadly, the AC50 is the concentration giving half of the maximal activity seen.

(Values after PubChem BioAssay (NCATS).)
